GCN5L2 inh: inhibitors of human GCN5L2 histone acetyltransferase; Q92830; GCN5L2 HAT assay, ThioGlo1 CoA-SH fluorescence; Potency, µM (series often up to 58.9 µM), for inactives: top-dose activity change, negative = inhibition, usual class: inhibitors; 390,000 compounds, 0.21% hits; AID 504327; further: on the % scale 0 is the no-effect control and ±100 the full control effect
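ThioGlo1-coupled HAT assay: 20nM GCN5L2, 70uM acetyl-CoA, 75uM H3(1-25) peptide, pH 7.5. Fluorescence read at 340/540nm at start and after 20 min at room temperature.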
Pol eta inh-1: blocks human DNA polymerase eta activity; Potency, µM (top dose mostly 114 µM), for the others: at the top dose activity change, negative = inhibition, usual class: inhibitors; recombinant Pol eta, fluorescent DNA replication assay; 390,000 compounds, 1.2% hits; Q9Y253; AID 588591; further: on the % scale 0 is the no-effect control and ±100 the full control effect
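Fluorescent replication assay: 50 nM final substrate added after a 15 min room-temperature compound preincubation with 10 nM enzyme. Signal taken at 0 min and again at 10 min.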
Pol iota inh: blocks human DNA polymerase iota activity; Potency, µM (top dose mostly 115 µM), without a hit: at the highest dose activity, negative = inhibition, actives largely listed as inhibitors; Q9UNA4; AID 588590; Pol iota fluorescent replication assay, 10 min; 390,000 compounds, 1% hits
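Pol iota at 10 nM preincubated 15 min with compounds at room temperature; reaction started with fluorescent substrate, 50 nM final. Fluorescence read kinetically at 0 and 10 min; buffer-only wells as negative control.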
Pol kappa inh-1: inhibitors of human DNA polymerase kappa. Q9UBT6. purified Pol kappa, fluorescent DNA synthesis assay, 10 min. 400,000 compounds, 0.53% hits. Potency, µM (top dose mostly 107 µM), for the others: at the top dose activity, negative = inhibition, most hits filed as inhibitors; further: on the % scale 0 is the no-effect control and ±100 the full control effect
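First, compounds were pin-transferred onto 10 nM Pol kappa. After 15 min at room temperature, substrate was added to 50 nM final. Fluorescence was then measured kinetically at 0 and 10 min.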
GLS inh: glutaminase GLS (human) inhibition. AID 624170. Potency, µM (titrated, usually from 45.5 µM), inactives show at the highest dose activity change, negative = inhibition, most hits filed as inhibitors. 410,000 compounds, 0.21% hits. GLS enzymatic activity, qHTS titration. O94925; further: on the % scale 0 is the no-effect control and ±100 the full control effect
Target sequence (O94925 whole entry, looked up): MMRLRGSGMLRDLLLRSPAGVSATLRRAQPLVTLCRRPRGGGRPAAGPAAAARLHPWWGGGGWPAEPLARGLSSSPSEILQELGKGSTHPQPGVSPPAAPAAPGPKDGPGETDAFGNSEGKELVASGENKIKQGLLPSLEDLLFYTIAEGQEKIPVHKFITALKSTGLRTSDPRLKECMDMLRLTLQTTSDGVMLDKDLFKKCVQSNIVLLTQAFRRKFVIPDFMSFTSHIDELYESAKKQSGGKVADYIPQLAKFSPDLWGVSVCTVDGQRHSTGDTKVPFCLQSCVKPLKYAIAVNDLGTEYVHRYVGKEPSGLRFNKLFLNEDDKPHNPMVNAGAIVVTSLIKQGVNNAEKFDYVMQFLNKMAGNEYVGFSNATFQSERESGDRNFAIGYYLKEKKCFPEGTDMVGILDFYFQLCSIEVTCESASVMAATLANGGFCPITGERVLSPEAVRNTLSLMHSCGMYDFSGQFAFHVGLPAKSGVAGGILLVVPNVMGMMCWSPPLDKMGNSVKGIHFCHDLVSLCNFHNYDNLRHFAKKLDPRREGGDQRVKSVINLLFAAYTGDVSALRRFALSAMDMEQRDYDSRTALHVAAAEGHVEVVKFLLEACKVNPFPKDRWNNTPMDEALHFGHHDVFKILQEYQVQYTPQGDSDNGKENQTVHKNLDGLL
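Coupled fluorescence readout: glutamate oxidase/HRP/Amplex Red detect glutamate formed by hKGA from L-glutamine (1 mM solution added). Buffer 45 mM KH2PO4 pH 8.2, 0.02% Tween-20; reads at t0 and 30 min RT.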
POLB inh: DNA polymerase beta (human) inhibition. Pol beta primer extension/strand displacement, fluorescence kinetic. AID 485314. 340,000 compounds, 1.3% hits. P06746. Potency, µM (series often up to 114 µM), for the others: top-dose activity change, negative = inhibition, actives largely listed as inhibitors; further: on the % scale 0 is the no-effect control and ±100 the full control effect
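10 nM enzyme + cpd, 15 min RT; start with substrate 50 nM final; read 0 min and after 10 min RT. Corrected, normalized data; 4-parameter Hill curve fit.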
PGK validate: blocks T. brucei phosphoglycerate kinase. AID 686980. TbPGK coupled GAPDH assay, Kinase-Glo luminescence. Potency, µM (series often up to 57.5 µM), for the others: at the top dose activity change, negative = inhibition, actives largely listed as inhibitors. 500 compounds, 79% hits. shares compounds with Pol kappa inh-1; further: on the % scale 0 is the no-effect control and ±100 the full control effect; nearly all actives have a fitted effect of over 65% in size
Pol iota confirm: Human Pol iota inhibitor confirmatory assay; shares compounds with Pol kappa inh-1; Pol iota primer extension, TAMRA/BHQ fluorescence; Potency, µM, usual class: inhibitors; 1,500 compounds, 77% hits; AID 720496
Pol kappa inh-2: confirmation of human DNA polymerase kappa inhibitors. Potency, µM, usual class: inhibitors. 920 compounds, 76% hits. shares compounds with Pol eta inh-1. purified Pol-kappa, fluorescent strand-displacement substrate. AID 720501
Pol eta inh-2: confirmation of human DNA polymerase eta inhibitors | shares compounds with Pol eta inh-1 | Pol eta primer extension, TAMRA/BHQ fluorescence, 10 min | Potency, µM, usual class: inhibitors | 2,600 compounds, 64% hits | AID 720502
Active calls of the source: *; [ ] = another dose, or the depositor's remark. An excerpt weighted towards active compounds, which were near 2.4% of everything screened. The call rests on the fitted dose curve; in most records, active means well fitted curve in the direction sought with a large enough effect; inconclusive means small, poorly fitted or top-dose-only effect, or another doubt; inactive means no such curve, though single readings can be large; an effect the other way counts as inactive or inconclusive. Potency means the concentration at half of the fitted maximal effect.

For O=C(COc1ccccc1C(=O)Nc1ccccc1)Nc1ccccc1Cl the results were Pol iota inh -22% and Pol kappa inh-1 -1%.
For O=C(C1COc2ccccc2O1)N1CCc2ccccc21 (stereo not given) the results were GCN5L2 inh -16%, Pol eta inh-1 79µM*, Pol iota inh 45µM*, Pol kappa inh-1 inconclusive, GLS inh inconclusive, POLB inh 32µM*, Pol iota confirm 75* and Pol eta inh-2 inconclusive.
Screening O=C(c1cccc(S(=O)(=O)N2CCOCC2)c1)N1CCN(c2ccccc2)CC1 returned GCN5L2 inh 3%, Pol eta inh-1 -18%, Pol iota inh 18%, Pol kappa inh-1 -1% and GLS inh 20%.
Screening O=C(O)c1cccc2cccc(-c3c4ccc(=O)c(O)c-4oc4c(O)c(O)ccc34)c12 returned Pol eta inh-1 -98%, Pol iota inh 0.71µM*, Pol kappa inh-1 1.1µM*, GLS inh 1.8µM*, PGK validate 0.33µM*, Pol iota confirm 0.67* and Pol eta inh-2 0.95*.
`COc1ccccc1Oc1coc2c(CN(C)C)c(O)ccc2c1=O` gave GCN5L2 inh -17%, Pol eta inh-1 -15%, Pol iota inh 1%, Pol kappa inh-1 -3%, GLS inh -4% and POLB inh 9%.
For CSCC[C@H](NC(=O)[C@H](CCC(N)=O)NC(=O)[C@H](CCCCN)NC(=O)[C@H](CCCNC(=N)N)NC(=O)[C@H](Cc1ccc(O)cc1)NC(=O)[C@H](CCCNC(=N)N)NC(=O)[C@H](CO)NC(=O)[C@H](Cc1ccc(O)cc1)NC(=O)[C@H](CO)NC(=O)[C@H](CC(=O)O)NC(=O)[C@@H](NC(=O)[C@@H](N)Cc1ccccc1)[C@@H](C)O)C(=O)N[C@@H](C)C(=O)N[C@H](C(=O)N[C@@H](CCCCN)C(=O)N[C@@H](CCCCN)C(=O)N[C@@H](Cc1ccc(O)cc1)C(=O)N[C@@H](CC(C)C)C(=O)N[C@@H](C)C(=O)N[C@@H](C)C(=O)N[C@H](C(=O)N[C@@H](CC(C)C)C(=O)NCC(=O)N[C@@H](CCCCN)C(=O)N[C@@H](CCCNC(=N)N)C(=O)N[C@@H](Cc1ccc(O)cc1)C(=O)N[C@@H](CCCCN)C(=O)N[C@@H](CCC(N)=O)C(=O)N[C@@H](CCCNC(=N)N)C(=O)N[C@H](C(=O)N[C@@H](CCCCN)C(=O)N[C@@H](CC(N)=O)C(=O)N[C@@H](CCCCN)C(N)=O)C(C)C)C(C)C)C(C)C the results were GCN5L2 inh -15% and Pol kappa inh-1 inconclusive.
For COc1cccc(-c2nc(S(=O)(=O)c3ccccc3)c(N3CCC(C)CC3)o2)c1 the results were GCN5L2 inh -8%, Pol eta inh-1 -20%, Pol iota inh inconclusive, Pol kappa inh-1 -27%, GLS inh 0% and POLB inh -18%.
For O=C(CCc1ccc(O)c(O)c1)N/N=C/c1cc2c(cc1[N+](=O)[O-])OCO2 the results were GCN5L2 inh -15%, Pol eta inh-1 18µM*, Pol iota inh 32µM*, Pol kappa inh-1 25µM*, GLS inh inconclusive, POLB inh 25µM*, Pol iota confirm inconclusive and Pol eta inh-2 30*.
`O=C(O)c1ccc(N2C(=O)c3cccc4c(C(=O)O)ccc(c34)C2=O)cc1` gave GCN5L2 inh -14%, Pol eta inh-1 3.5µM*, Pol iota inh 8.9µM*, Pol kappa inh-1 20µM*, GLS inh inconclusive, POLB inh 6.3µM*, PGK validate 16µM*, Pol iota confirm 15* and Pol eta inh-2 3.4*.
For Cc1ccccc1NC(=O)Cc1cccs1 the results were GCN5L2 inh -6%, Pol eta inh-1 -1%, Pol iota inh -8%, Pol kappa inh-1 -10%, GLS inh -9% and POLB inh 0%.

Bioassay records (PubChem)
